# Reference: PubChem BioAssay AID1159580 (chemical genetic matrix, 2015)
# “And” between values parts separate entries of the source, which are not always exact repeats. Equal values may be shown once. Hit rate of the full screen: of about 5,500 compounds, about 2,000 (36%) were called active. Another 18% or so got no clear call; they are omitted. No stated cut-off is given here; in the data, active means normalized growth mostly below about 0.91 (no sharp cut-off); inconclusive means no clear call, values can overlap the other calls; inactive means mostly above about 0.92. The list shows a part of the results.
# Assay: chemical genetic growth profiling, strain panel (AID 1159580);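 further: tested at 20 µM; growth read once vehicle control cultures reached saturation at 30 °C; 1 = growth at the plate median or of vehicle wells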
# Conditions: S. cerevisiae deletion strains, growth OD
smiles,measurement,setting,value
Nc1ccc(C(=O)Oc2ccccc2)c(O)c1,normalized growth,"locus YAL021C, strain ccr4, stronger effect = lower value",0.967 (inactive)
same,normalized growth,"locus YAL026C, strain drs2, stronger effect = lower value",0.915 (inactive)
same,normalized growth,"locus YAL030W, strain snc1, stronger effect = lower value",0.935 (inactive)
same,normalized growth,"locus YBL061C, strain skt5, stronger effect = lower value",0.932 (inactive)
same,normalized growth,"locus YBR009C, strain hhf1, stronger effect = lower value",0.934 (inactive)
same,normalized growth,"locus YBR021W, strain FUR4, stronger effect = lower value",0.981 (inactive)
same,normalized growth,"locus YBR023C, strain chs3, stronger effect = lower value",0.925 (inactive)
same,normalized growth,"locus YBR171W, strain sec66, stronger effect = lower value",0.937 (inactive)
same,normalized growth,"locus YBR229C, strain ROT2, stronger effect = lower value",0.948 (inactive)
same,normalized growth,"locus YBR231C, strain swc5, stronger effect = lower value",0.954 (inactive)
same,normalized growth,"locus YBR279W, strain paf1, stronger effect = lower value",0.957 (inactive)
same,normalized growth,"locus YCL011C, strain gbp2, stronger effect = lower value",0.929 (inactive)
same,normalized growth,"locus YCL016C, strain dcc1, stronger effect = lower value",0.942 (inactive)
same,normalized growth,"locus YCL029C, strain bik1, stronger effect = lower value",0.883 (active)
same,normalized growth,"locus YCL061C, strain MRC1, stronger effect = lower value",0.951 (inactive)
same,normalized growth,"locus YCL069W, strain vba3, stronger effect = lower value",0.95 (inactive)
same,normalized growth,"locus YCR088W, strain abp1, stronger effect = lower value",0.921 (active)
same,normalized growth,"locus YDL005C, strain med2, stronger effect = lower value",0.971 (inactive)
same,normalized growth,"locus YDL035C, strain GPR1, stronger effect = lower value",0.867 (inactive)
same,normalized growth,"locus YDL040C, strain nat1, stronger effect = lower value",0.938 (inactive)
same,normalized growth,"locus YDL074C, strain BRE1, stronger effect = lower value",0.67 (active)
same,normalized growth,"locus YDL101C, strain DUN1, stronger effect = lower value",0.906 (inactive)
same,normalized growth,"locus YDL134C, strain PPH21, stronger effect = lower value",0.837 (active)
same,normalized growth,"locus YDL185W, strain tfp1, stronger effect = lower value",0.966 (inactive)
same,normalized growth,"locus YDL192W, strain arf1, stronger effect = lower value",0.807 (active)
same,normalized growth,"locus YDR001C, strain nth1, stronger effect = lower value",0.936 (inactive)
same,normalized growth,"locus YDR069C, strain doa4, stronger effect = lower value",0.948 (inactive)
same,normalized growth,"locus YDR101C, strain arx1, stronger effect = lower value",0.864 (active)
same,normalized growth,"locus YDR137W, strain rgp1, stronger effect = lower value",0.545 (active)
same,normalized growth,"locus YDR150W, strain NUM1, stronger effect = lower value",0.957 (inactive)
same,normalized growth,"locus YDR159W, strain sac3, stronger effect = lower value",0.862 (active)
same,normalized growth,"locus YDR162C, strain NBP2, stronger effect = lower value",0.567 (active)
same,normalized growth,"locus YDR195W, strain ref2",1.04 (inactive)
same,normalized growth,"locus YDR297W, strain sur2, stronger effect = lower value",0.932 (inactive)
same,normalized growth,"locus YDR318W, strain mcm21, stronger effect = lower value",0.765 (active)
same,normalized growth,"locus YDR334W, strain swr1, stronger effect = lower value",0.944 (inactive)
same,normalized growth,"locus YDR335W, strain msn5, stronger effect = lower value",0.941 (inactive)
same,normalized growth,"locus YDR388W, stronger effect = lower value",0.884 (active)
same,normalized growth,"locus YDR392W, strain spt3, stronger effect = lower value",0.81 (inactive)
same,normalized growth,"locus YDR502C, strain sam2, stronger effect = lower value",0.767 (active)
same,normalized growth,"locus YEL003W, strain gim4, stronger effect = lower value",0.933 (inactive)
same,normalized growth,"locus YEL037C, strain rad23, stronger effect = lower value",0.946 (inactive)
same,normalized growth,"locus YEL061C, strain CIN8 (second series), stronger effect = lower value",0.916 (inactive)
same,normalized growth,"locus YEL061C, strain CIN8, stronger effect = lower value",0.938 (inactive)
same,normalized growth,"locus YER015W, strain faa2, stronger effect = lower value",0.944 (inactive)
same,normalized growth,"locus YER016W, strain bim1, stronger effect = lower value",0.941 (inactive)
same,normalized growth,"locus YER110C, stronger effect = lower value",0.86 (active)
same,normalized growth,"locus YER111C, strain swi4, stronger effect = lower value",0.938 (inactive)
same,normalized growth,"locus YER155C, strain BEM2 (second series), stronger effect = lower value",0.533 (active)
same,normalized growth,"locus YER155C, strain BEM2, stronger effect = lower value",0.947 (inactive)
same,normalized growth,"locus YER167W, strain BCK2, stronger effect = lower value",0.759 (active)
same,normalized growth,"locus YFR010W, strain ubp6, stronger effect = lower value",0.95 (inactive)
same,normalized growth,"locus YGL078C, strain dbp3, stronger effect = lower value",0.893 (active)
same,normalized growth,"locus YGL086W, strain mad1, stronger effect = lower value",0.801 (active)
same,normalized growth,"locus YGL167C, strain pmr1, stronger effect = lower value",0.942 (inactive)
same,normalized growth,"locus YGL173C, strain kem1, stronger effect = lower value",0.899 (active)
same,normalized growth,"locus YGL227W, strain vid30, stronger effect = lower value",0.927 (inactive)
same,normalized growth,"locus YGL240W, strain doc1, stronger effect = lower value",0.864 (active)
same,normalized growth,"locus YGL248W, strain PDE1, stronger effect = lower value",0.864 (active)
same,normalized growth,"locus YGL253W, strain hxk2, stronger effect = lower value",0.967 (inactive)
same,normalized growth,"locus YGR135W, strain pre9, stronger effect = lower value",0.676 (active)
same,normalized growth,"locus YGR252W, strain gcn5, stronger effect = lower value",0.589 (active)
same,normalized growth,"locus YHR013C, strain ard1, stronger effect = lower value",0.907 (inactive)
same,normalized growth,"locus YHR027C, strain rpn1, stronger effect = lower value",0.945 (inactive)
same,normalized growth,"locus YHR030C, strain SLT2, stronger effect = lower value",0.9 (active) and 0.937 (inactive)
same,normalized growth,"locus YHR079C, strain IRE1 (second series), stronger effect = lower value",0.864 (active)
same,normalized growth,"locus YHR079C, strain IRE1, stronger effect = lower value",0.929 (inactive)
same,normalized growth,"locus YHR094C, strain hxt1, stronger effect = lower value",0.926 (inactive)
same,normalized growth,"locus YHR129C, strain ARP1, stronger effect = lower value",0.88 (active)
same,normalized growth,"locus YHR142W, strain chs7, stronger effect = lower value",0.894 (inactive)
same,normalized growth,"locus YHR200W, strain rpn10, stronger effect = lower value",0.913 (active)
same,normalized growth,"locus YIL066C, strain RNR3, stronger effect = lower value",0.741 (active)
same,normalized growth,"locus YIL073C, strain SPO22, stronger effect = lower value",0.764 (inactive)
same,normalized growth,"locus YIL125W, strain kgd1, stronger effect = lower value",0.922 (active)
same,normalized growth,"locus YIR030C, strain dcg1, stronger effect = lower value",0.867 (active)
same,normalized growth,"locus YJL092W, strain hpr5, stronger effect = lower value",0.943 (inactive)
same,normalized growth,"locus YJL095W, strain BCK1 (second series), stronger effect = lower value",0.936 (inactive)
same,normalized growth,"locus YJL095W, strain BCK1, stronger effect = lower value",0.651 (active) and 0.94 (inactive)
same,normalized growth,"locus YJL115W, strain asf1, stronger effect = lower value",0.936 (inactive)
same,normalized growth,"locus YJL129C, strain trk1, stronger effect = lower value",0.892 (inactive)
same,normalized growth,"locus YJL134W, strain LCB3, stronger effect = lower value",0.955 (inactive)
same,normalized growth,"locus YJL154C, strain vps35, stronger effect = lower value",0.941 (inactive)
same,normalized growth,"locus YJL164C, strain tpk1, stronger effect = lower value",0.919 (inactive)
same,normalized growth,"locus YJL166W, strain qcr8, stronger effect = lower value",0.935 (inactive)
same,normalized growth,"locus YJL168C, strain set2, stronger effect = lower value",0.921 (active)
same,normalized growth,"locus YJL187C, strain SWE1 (second series), stronger effect = lower value",0.876 (inactive)
same,normalized growth,"locus YJL187C, strain SWE1, stronger effect = lower value",0.944 (inactive)
